The source of these data is PMC4336329 (PLoS ONE, 2015).

Among all 310,000 compounds or so, about 14,000 (4.5%) showed an effect of 50% or more. Effects have a minus sign here. The full list was thinned out, with strong results kept by preference.
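Note: peak tail current of the secondary pulse compared with the same well before compound.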

The target in the test is human ether-à-go-go-related gene (hERG) potassium channel (human, UniProt Q12809). In words: primary screen, population patch clamp on CHO cells stably expressing hERG; higher = less effect of the substance.
human ether-à-go-go-related gene (hERG) potassium channel, sequence (Q12809 whole entry, looked up): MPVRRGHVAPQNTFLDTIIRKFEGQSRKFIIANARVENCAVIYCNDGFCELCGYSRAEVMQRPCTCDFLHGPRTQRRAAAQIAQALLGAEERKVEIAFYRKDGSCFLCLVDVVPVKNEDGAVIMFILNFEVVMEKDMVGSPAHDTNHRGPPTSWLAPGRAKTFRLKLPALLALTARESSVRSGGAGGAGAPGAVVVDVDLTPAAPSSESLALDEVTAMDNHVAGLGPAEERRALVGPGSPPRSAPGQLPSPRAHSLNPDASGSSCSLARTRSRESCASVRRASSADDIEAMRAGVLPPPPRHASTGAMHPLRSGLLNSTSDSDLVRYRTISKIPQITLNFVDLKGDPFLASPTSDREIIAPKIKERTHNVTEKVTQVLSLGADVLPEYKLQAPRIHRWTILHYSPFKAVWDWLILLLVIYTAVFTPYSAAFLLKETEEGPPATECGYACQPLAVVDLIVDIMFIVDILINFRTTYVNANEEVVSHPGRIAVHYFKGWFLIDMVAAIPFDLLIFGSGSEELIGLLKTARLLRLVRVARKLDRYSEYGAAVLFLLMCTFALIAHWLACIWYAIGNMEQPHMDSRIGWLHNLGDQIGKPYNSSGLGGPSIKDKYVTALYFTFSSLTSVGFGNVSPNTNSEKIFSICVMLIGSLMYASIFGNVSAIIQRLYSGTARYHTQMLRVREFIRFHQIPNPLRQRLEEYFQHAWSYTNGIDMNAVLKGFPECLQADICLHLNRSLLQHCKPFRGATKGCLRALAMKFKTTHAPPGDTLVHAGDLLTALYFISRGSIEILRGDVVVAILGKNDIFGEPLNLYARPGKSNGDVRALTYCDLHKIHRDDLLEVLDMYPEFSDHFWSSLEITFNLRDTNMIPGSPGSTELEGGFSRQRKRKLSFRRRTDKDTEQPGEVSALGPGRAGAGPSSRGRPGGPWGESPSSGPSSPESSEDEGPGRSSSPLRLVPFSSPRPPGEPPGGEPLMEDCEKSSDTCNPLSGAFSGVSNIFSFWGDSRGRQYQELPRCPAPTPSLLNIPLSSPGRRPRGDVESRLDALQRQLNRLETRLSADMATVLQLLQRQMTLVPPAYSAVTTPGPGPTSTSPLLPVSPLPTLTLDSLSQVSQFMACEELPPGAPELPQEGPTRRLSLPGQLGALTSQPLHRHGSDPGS
As to `O=C(/C=C/c1ccccc1[N+](=O)[O-])N1CCOCC1`, the “hERG current change (%, negative = inhibition) at 10uM” value was 15.5%. With `CCC(C)N=CC1=C(O)C(C(=O)OC)C(C)(C)CC1=O` (centres unmarked), the “hERG current change (%, negative = inhibition) at 10uM” value is reported as -5.35%. With `Cc1nn(Cc2ccccc2)c(C)c1C(=O)OCC(=O)Nc1cccc(S(N)(=O)=O)c1`, the “hERG current change (%, negative = inhibition) at 10uM” value amounted to -0.587%. Then `CCN(CC)S(=O)(=O)c1cccc(-c2nnc(SCC(=O)c3cc(C)n(C)c3C)o2)c1`, with -25.5%. For the compound `Cc1nnc(SCc2ccc(F)cc2)n1NC/C=C/c1ccccc1`, the “hERG current change (%, negative = inhibition) at 10uM” value turned out to be -18.6%. Then `O=C(NCc1cccs1)c1cc(-c2ccccc2)nn1CC1CC(c2cccnc2)=NO1` (centres unmarked), with -51.8%. For `CCn1c2ccccc2c2nnc(SCCN3CCOCC3)nc21`, the “hERG current change (%, negative = inhibition) at 10uM” value came to 3.2%.

Regarding `CC(NC(=O)CCNC(=O)c1ccccc1Cl)c1ccc(-n2ccnc2)cc1` (centres unmarked), the “hERG current change (%, negative = inhibition) at 10uM” value is given as -17.8%.

`Cc1ccc(OCC(=O)N2N=C(C(F)(F)F)CC2(O)C(C)(C)C)cc1C` (centres unmarked): the “hERG current change (%, negative = inhibition) at 10uM” value is reported as -15.9%. Then `CC(C)NCC(O)COc1c(F)cc(Br)cc1F.Cl` (centres unmarked), with -4.33%; and `CC(C)c1ccc(NC2CCCN(C(=O)c3n[nH]c4c3CCC4)C2)cc1` (centres unmarked), with 5.38%; and `COc1ccccc1CNC(=O)COC(=O)c1ccc(Cl)c(N)c1`, with 21.8%.

Consider `S=c1[nH]nc(COc2ccccc2)n1/N=C/c1ccc(Br)s1`, for which the “hERG current change (%, negative = inhibition) at 10uM” value was -18.8%. With `Cn1c(Nc2ccccc2)nc2ccccc21`, the “hERG current change (%, negative = inhibition) at 10uM” value is given as 1.74%. Turning to `Cc1ccc(CN2CC(C(=O)N3CCN(S(=O)(=O)c4ccc(C)cc4C)CC3)CC2=O)cc1` (centres unmarked), the “hERG current change (%, negative = inhibition) at 10uM” value is given as -28.2%. Consider `Cc1cccc(NC(=O)CSc2nc(COc3ccccc3)nc3ccccc23)c1C`, for which the “hERG current change (%, negative = inhibition) at 10uM” value was determined as 13.5%. Then `Cc1ccc(-c2nc(CS(=O)CC(=O)NC3CC3)c(C)o2)cc1` (centres unmarked), with 6.39%. To `O=C(Nc1ccccc1N1CCOCC1)c1ccncc1` belongs -1.93%; to `CCn1c(SCC(N)=O)nnc1-c1ccc2c(c1)OCO2`, -0.333%; to `CCn1cc(S(=O)(=O)Nc2nc3ccc(OC)cc3s2)cn1`, 19.7%.

As to `CCCCC1=CC2=CC(=O)C(C)(OC(=O)CC)C(=O)C2=CN1Cc1ccc2c(c1)OCO2` (centres unmarked), the “hERG current change (%, negative = inhibition) at 10uM” value is given as -55.3%. As to `O=C(c1ccco1)N1CCN(Cc2nnc(-c3cccc(Cl)c3)o2)CC1`, the “hERG current change (%, negative = inhibition) at 10uM” value is listed as -45.9%. As to `O=C(NCC1CCCO1)c1ccc(Oc2ccc([N+](=O)[O-])cc2)cc1` (centres unmarked), the “hERG current change (%, negative = inhibition) at 10uM” value was -60.8%. As to `CN(C)CCSc1nc(-c2ccccc2)nc2c1CCCC2`, the “hERG current change (%, negative = inhibition) at 10uM” value is listed as -51.3%. Turning to `COc1ccc(CCNC(=O)c2cc3c(=O)n4ccccc4nc3n(CC3CCCO3)c2=N)cc1OC` (centres unmarked), the “hERG current change (%, negative = inhibition) at 10uM” value was -78.4%. For `Nc1c2c(nc3ccccc13)CCC2.O=C(O)/C=C/C(=O)O`, the “hERG current change (%, negative = inhibition) at 10uM” value was determined as -18.2%.

Turning to `O=C(c1ccc(C(F)(F)F)cc1)C1CCCN(Cc2ccc(CO)o2)C1` (centres unmarked), the “hERG current change (%, negative = inhibition) at 10uM” value is -24.6%. In the case of `CC(Oc1ccccc1)C(=O)NC1CCN(Cc2ccccc2)CC1` (centres unmarked), the “hERG current change (%, negative = inhibition) at 10uM” value amounted to -26.8%. To `CN(C)C(=O)c1ccc2c3c(cccc13)CC2` belongs 24.6%; to `CC(C)CN1CCC(=O)N([C@H](CSc2ccc(Br)cc2)Cc2ccccc2)CC1`, -43.2%; to `COc1cc2c(c(O)c1OC)C(=O)C(OC)CCC2` (centres unmarked), -3.32%.

Regarding `O=C(NC1CCCCC1)C1CCN(C(=O)c2ccc(Cl)cc2)CC1`, the “hERG current change (%, negative = inhibition) at 10uM” value is on record as -6.16%. Then `O=C(CCNC(=O)c1ccc([N+](=O)[O-])cc1)NC1CCCCCC1`, with -25.3%; and `CSc1nc(=S)n(-c2ccccc2)c(C)c1C(C)=O`, with 11.9%. Consider `Cc1n[nH]c(=O)c2c(NC(=O)CSc3cc(Cl)ccc3Cl)oc(C)c12`, for which the “hERG current change (%, negative = inhibition) at 10uM” value was -10.9%. Consider `O=C(Nc1ccc(Br)cc1)C1CCCN(C2=NS(=O)(=O)c3ccccc32)C1` (centres unmarked), for which the “hERG current change (%, negative = inhibition) at 10uM” value was determined as -29.1%.

Take `CCN(CC(=O)NCc1ccc(Cl)cc1)C(=O)CSc1ccccc1`: the “hERG current change (%, negative = inhibition) at 10uM” value is -65.6%. As for `CCOC(=O)c1ccc2c(c1)nc(SC(C)C(=O)NCC1CCCO1)n2CC` (centres unmarked), the “hERG current change (%, negative = inhibition) at 10uM” value is -18.9%. Take `CC1CN(C(=O)c2ccc(-c3cccc(C(F)(F)F)c3)o2)CC(C)O1` (centres unmarked): the “hERG current change (%, negative = inhibition) at 10uM” value was -43.7%. For `COc1ccc(/C=C/C(=O)OCC(=O)NCc2ccco2)cc1OC`, the “hERG current change (%, negative = inhibition) at 10uM” value was -72%. As for `CCc1ccccc1NC1c2ccccc2C(=O)N1c1cc(C)ccn1` (centres unmarked), the “hERG current change (%, negative = inhibition) at 10uM” value amounted to -1.18%.

Take `COc1ccccc1N1CCN(C(=O)Cn2ncc3c([nH]c4ccccc43)c2=O)CC1`: the “hERG current change (%, negative = inhibition) at 10uM” value is on record as 4.74%.

`CCc1n[nH]c(=S)n1/N=C/c1ccc(NC(C)=O)cc1`: the “hERG current change (%, negative = inhibition) at 10uM” value is on record as 13%.

As to `COc1ccc(CCN2CC(C(=O)N(C)Cc3cccnc3)CC2=O)cc1OC` (centres unmarked), the “hERG current change (%, negative = inhibition) at 10uM” value was 8.53%. As for `CCCCCCCC1=CC2=CC(=O)C(C)(OC(C)=O)C(=O)C2=CN1CCc1ccccc1` (centres unmarked), the “hERG current change (%, negative = inhibition) at 10uM” value is -62.3%. Regarding `CC1(OC(=O)CCc2ccccc2)C(=O)C=C2C=C(c3ccc(C#N)cc3)N(CCc3ccccn3)C=C2C1=O` (centres unmarked), the “hERG current change (%, negative = inhibition) at 10uM” value is -51.8%. On to `Cc1cc(=O)oc2cc(OCC(=O)N3CCN(C(C)c4ccccc4)CC3)c(Cl)cc12` (centres unmarked), for which the “hERG current change (%, negative = inhibition) at 10uM” value is given as -35.1%.

Take `CCc1ccc(OCC(O)CN2CCN(CCO)CC2)cc1.Cl` (centres unmarked): the “hERG current change (%, negative = inhibition) at 10uM” value stood at -15.3%.

With `COCCn1c(SCC(=O)N2CCN(c3ccccc3)CC2)nc2c(c1=O)SC(C)C2` (centres unmarked), the “hERG current change (%, negative = inhibition) at 10uM” value was -58.8%. Then `COc1ccc(S(=O)(=O)NCC2CCCO2)cc1NC(=O)c1ccccc1` (centres unmarked), with -15.4%. For `Cc1ccccc1NC(=S)N(CCN1CCCCC1)Cc1ccco1`, the “hERG current change (%, negative = inhibition) at 10uM” value is -30.2%. To `Cn1c(NC(=O)c2ccco2)c(-c2ccccc2)c(=O)c2ccccc21` belongs 13.6%; to `CC(C)C(=O)c1cn(CC(=O)O)c2ccccc12`, 8.27%; to `CCCCN(C)C(=O)c1ccc(S(=O)(=O)N2CCOCC2)cc1`, 17.3%. Regarding `COc1ccc(S(=O)(=O)Cc2ccc(C(=O)NCc3ccccc3OC)o2)cc1`, the “hERG current change (%, negative = inhibition) at 10uM” value was found to be -41.6%.

Take `CCc1ccc(/C=c2\s/c(=C\C(=O)C(C)(C)C)[nH]c2=O)cc1`: the “hERG current change (%, negative = inhibition) at 10uM” value was 15.2%.
